The whole screen tested about 320,000 compounds, of which about 1,300 (0.41%) were called active. Inconclusive results (about 3%) are left out. How the calls were made is not given here. A selection follows. Entries with a potency or affinity are not part of this list.
Experiment: growth inhibition of non-replicating M. tuberculosis (AID 488890);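 further: plate controls were DMSO cells for no effect and high antibiotic wells for full effect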
Settings: Mycobacterium tuberculosis non-replicating, at 25 µM, stronger effect = higher value

| Compound | inhibition [%] |
| --- | --- |
| COC(=O)Cn1c(CN2CCN(C(=O)c3ccco3)CC2)nc2c1c(=O)n(C)c(=O)n2C | 0.07 |
| O=P(Cc1cccc[n+]1[O-])(c1ccccc1)c1ccccc1 | -13.7 |
| CC(C)C(c1nnnn1Cc1ccccc1)N1CCN(Cc2ccc3c(c2)OCO3)CC1 (centres undefined) | 31.2 |
| Cc1nc(SCC(=O)N2CCOCC2)c2c(=O)n(C)c(=O)n(CC(C)C)c2n1 | -4.99 |
| O=C(NN=Cc1ccc(N2CCOCC2)s1)c1ccc([N+](=O)[O-])cc1 | 0.11 |
| Cc1onc(-c2ccccc2)c1C(=O)N/N=C/c1ccc([N+](=O)[O-])c(O)c1 | 32 |
| CCOC(=O)N/N=C\c1ccc(C)s1 | -9.49 |
| Cc1ccccc1NCC(=O)N/N=C/c1ccc([N+](=O)[O-])cc1 | 10 |
| O=C(N/N=C/c1ccc(Br)s1)c1ccc([N+](=O)[O-])cc1 | 10.3 |
| Cc1ccccc1NCC(=O)N/N=C\C=C\c1cccc([N+](=O)[O-])c1 | 44 |
| CCOC(=O)N/N=C/c1ccc(N2CCOCC2)s1 | 1.14 |
| Cc1onc(-c2ccccc2)c1C(=O)N/N=C/c1cccs1 | 51.2 |
| CN(Cc1nc2ccccc2c(=O)[nH]1)C(=O)c1ccc(S(=O)(=O)N(C)C)cc1 | -7.99 |
| Cc1ccc(Cc2c(C)c(C#N)c3[nH]c4ccccc4n3c2=O)cc1 | 55.7 |
| COc1ccc(S(=O)(=O)N2CCC(Nc3ccccc3Cl)CC2)cc1 | 35 |
| COc1ccc(NC(=O)CN(Cc2ccccc2)S(C)(=O)=O)c(OC)c1 | 6.99 |
| CO/N=C(\C)c1ncc(C(F)(F)F)cc1N1CCOCC1 | -6.77 |
| Cc1ccc(C(=O)NC(NCC2CCCO2)C(Cl)(Cl)Cl)cc1 (centres undefined) | -8.87 |
| CC1CCCN(CCCNC(=O)c2ccc(N3CCCC3=O)cc2)C1 (centres undefined) | -2.78 |
| O=C(CCC(=O)N1CCN(c2ccccc2)CC1)Nc1nnc(C2CCCCC2)s1 | -14.5 |
| O=C(CSc1nnc(COc2ccccc2F)n1-c1ccccc1)NC1CCS(=O)(=O)C1 (centres undefined) | -2.12 |
| Cc1ccc(NC(=S)N(CCN(C)C)Cc2cc3cc(C)ccc3[nH]c2=O)cc1 | 56.8 |

| Compound | inhibition [%] |
| --- | --- |
| COc1ccccc1CNC(=O)c1cnccn1 | 41.3 |
| O=C(N/N=C/c1ccc(Cl)s1)c1ccccc1[N+](=O)[O-] | 19.9 |
| O=C(N/N=C/c1ccc(Br)s1)c1ccccc1[N+](=O)[O-] | 88.6 |
| O=C(N/N=C\c1cc(Br)c(Br)o1)c1cncc(Br)c1 | -11.5 |
| COc1cc([N+](=O)[O-])cc(/C=N/NC(=O)c2cncc(Br)c2)c1O | 10.5 |
| Cc1ccc(-c2cc(C(=O)OCn3nnc4ccccc4c3=O)c3ccccc3n2)cc1 | -0.92 |
| O=C1c2ccccc2C(=O)N1C1CCCCC1 | -9.63 |
| CC1NC(=S)N(C2CCCCC2)C1=O (centres undefined) | 7.51 |
| COc1ccc2[nH]c(=O)c(CN(C(=O)c3cccnc3)c3ccc(C)c(C)c3)cc2c1 | -6.7 |
| O=C(O)c1ccc(CSc2nnc(-c3ccco3)o2)cc1 | 3.82 |
| Cc1cccc(-c2nnc(SCc3ccccc3)o2)c1 | 64.4 |
| O=C(O)c1cccc(CSc2nnc(-c3ccco3)o2)c1 | 3.8 |
| Brc1ccc(-c2nnc(-c3ccco3)o2)cc1 | 9.05 |
| COc1ccccc1N1CCN(CC(O)COCc2cccs2)CC1 (centres undefined) | -4.29 |
| Cc1c(NC(=O)c2ccccc2NC(=O)COc2ccccc2)cccc1C(=O)O | 4.87 |
| COc1c[nH]n(-c2ccccc2)c(=O)c1=O | 3.41 |
| COc1cc2[nH]c(=O)n(C3CCCCC3)c(=O)c2cc1OC | 6.65 |
| O=C(C1CC(=O)N(c2ccc(Cl)cc2)C1)N1CCOCC1 (centres undefined) | -7.5 |
| COc1ccc(OCC(=O)N/N=C2\CCCc3ccccc32)cc1 | 34.2 |
| COc1ccc(OCC(=O)N/N=C2\CCCCc3ccccc32)cc1 | 22.5 |
| Cc1c(Cl)c([N+](=O)[O-])nn1CC(=O)N1CCN(Cc2ccccc2)CC1 | -5.75 |
| O=C(COc1c(Cl)cccc1Cl)NN1C(=O)CSC1=S | 8.7 |

| Compound | inhibition [%] |
| --- | --- |
| C/C(=N\NC(=O)CCCNc1cccc(C)c1)c1ccncc1 | -0.79 |
| C/C(=N\NC(=O)CCCNc1ccccc1)c1ccncc1 | 1.29 |
| CCCCCCCCCC(=O)N/N=C(\C)c1cccnc1 | -3.96 |
| CCCCCCCC(=O)N/N=C(\C)c1cccnc1 | -21.2 |
| FC(F)C(F)(F)C1=CC(c2ccccc2)=NCCN1 | 12.6 |
| COc1ccc(CN(C(=O)c2ccco2)C2CCS(=O)(=O)C2)cc1 (centres undefined) | 1.18 |
| Cn1cccc1/C=N/NC(=O)c1cc(-c2cccs2)nc2ccccc12 | -12.1 |
| COc1ccc(CNC(=O)C(C)c2ccc([N+](=O)[O-])cc2)cc1 (centres undefined) | 36.2 |
| COc1ccc(N2CCN(S(=O)(=O)c3ccc4c(c3)CC(C)N4C(=O)C3CC3)CC2)cc1 (centres undefined) | -6.48 |
| O=C(OCC(=O)N1CCN(S(=O)(=O)c2ccc(Cl)cc2)CC1)c1ccc([N+](=O)[O-])o1 | 67.7 |
| COc1cc(C(=O)COC(=O)c2ccc([N+](=O)[O-])o2)cc(OC)c1OC | 34.7 |
| O=C(COC(=O)c1ccc([N+](=O)[O-])o1)NCc1ccccc1 | 49.8 |
| COc1ccc(OC)c(C(=O)COC(=O)c2ccc([N+](=O)[O-])o2)c1 | 54.8 |
| O=C(OCC(=O)N1CCN(S(=O)(=O)c2ccccc2)CC1)c1ccc([N+](=O)[O-])o1 | 66.7 |
| O=C(COC(=O)c1ccc([N+](=O)[O-])o1)c1ccccc1 | 22.4 |
| Cn1c(N)c(C(=O)COC(=O)c2ccc([N+](=O)[O-])o2)c(=O)n(C)c1=O | 69.7 |
| CCc1ccc(C(=O)OCC(=O)c2c(N)n(CC(C)C)c(=O)n(C)c2=O)cc1 | 24.9 |
| COc1ccccc1C(=O)N1CCC(C(=O)c2ccc(F)cc2)CC1 | 5.17 |
| O=C(O)C1CCCN(S(=O)(=O)c2ccccc2[N+](=O)[O-])C1 (centres undefined) | -3.19 |
| CC(=O)c1cccc(NC(=O)CCc2nnc3ccc(N4CCN(C)CC4)nn23)c1 | 1.24 |
| COC(=O)c1[nH]nc(C(=O)OC(C)(C)C)c1-c1ccccc1 | 0.97 |
| COc1ccc(C(=O)NCC(C)NC(=O)c2ccc(OC)c(Br)c2)cc1Br (centres undefined) | -0.81 |

| Compound | inhibition [%] |
| --- | --- |
| CCC(Oc1ccc(F)cc1)C(=O)N1CCCCCCC1 (centres undefined) | -13.2 |
| COCCNC(=O)CS(=O)(=O)Cc1nc(-c2ccc(C)cc2)oc1C | -26 |
| CCC(CO)Nc1ncnc2onc(-c3ccc(F)cc3)c12 (centres undefined) | -5.65 |
| Cc1nnsc1C(=O)N1CCN(c2cc(C(F)(F)F)ccn2)CC1 | 1.32 |
| Cc1ccc(N(C(=O)CS(=O)CC(=O)Nc2ccc(F)cc2)C(C)C(=O)NC(C)(C)C)cc1 (centres undefined) | -2.13 |
| CC1CCCCN1S(=O)(=O)c1ccc([N+](=O)[O-])cc1 (centres undefined) | -4.65 |
| Cc1ccc(NC(=O)COC(=O)Cn2c(C)csc2=O)cc1 | 7.46 |
| COCCn1c(C)cc(C(=O)COC(=O)c2cccc(O)c2)c1C | -6.95 |
| COCCn1c(C)cc(C(=O)COC(=O)c2ccc(S(=O)(=O)N(C)C)cc2)c1C | -12.9 |
| COc1ccc([N+](=O)[O-])cc1NC(=O)c1cncc(Br)c1 | 36.5 |
| CCOCCCNC(=O)C(c1ccccc1)N(Cc1ccc2c(c1)OCO2)C(=O)c1ccccc1O (centres undefined) | 4.13 |
| O=C(O)COc1cccc(NC(=O)c2ccccc2)c1 | -6.49 |
| COC(=O)COc1cccc(NC(=O)c2cc(OC)cc(OC)c2)c1 | 58.8 |
| Cc1cccc(C(=O)Nc2cccc(OCC(=O)O)c2)c1 | -11.3 |
| Cc1cccc(C(=O)Nc2cccc(OC(=O)c3cccc(C)c3)c2)c1 | 51.4 |
| Cc1cccc(N(C(=O)c2snc(C(N)=O)c2N)C(C(=O)NCc2ccccc2)c2ccncc2)c1 (centres undefined) | 11.8 |
| O=C(COc1ccc(-n2cnnn2)cc1)Nc1cccc(Cl)c1Cl | 5.43 |
| Cc1nnc(N/N=C/c2ccccc2C(F)(F)F)n1N | 3.91 |
| Cc1cc(Cl)nc(Cl)c1C(=O)NCCc1ccccc1 | 5.34 |
| CC(C)Cc1nnc(NC(=O)CCC(=O)Nc2ccc(Cl)cc2)s1 | 12.6 |
| CCc1nnc(NC(=O)CCS(=O)(=O)c2ccc(C)cc2)s1 | 77.7 |
| C=CCOC(=O)/C(=C\c1ccccc1)NC(=O)c1ccco1 | -12.7 |

| Compound | inhibition [%] |
| --- | --- |
| C[C@H](NC(=O)c1nc[nH]c1C(=O)N1CCN(C(=O)OC(C)(C)C)CC1)C(=O)OC(C)(C)C | -4.48 |
| O=[N+]([O-])c1ccc(OCCCCN2CCc3ccccc3C2)cc1 | 57.5 |
| COc1ccc(OCCCN2CCc3ccccc3C2)cc1 | 46.6 |
| Cc1ccc2nc(/N=C(\N)NC(=O)N3c4ccccc4Sc4ccccc43)nc(C)c2c1 | 10.2 |
| Cc1ccc2nc(N=C(N)N)nc(C)c2c1 | 30.9 |
| Cc1nc(/N=C(\N)NC(=O)c2ccccc2)nc2ccccc12 | -4.45 |
| Cc1cc2nc(/N=C(\N)NC(=O)N3c4ccccc4Sc4ccccc43)nc(C)c2cc1C | -20.4 |
| Cc1ccccc1Cn1cc(S(=O)(=O)c2ccc(C(C)C)cc2)c(=O)c2cc3c(cc21)OCO3 | 11.4 |
| Cc1ccc(S(=O)(=O)NC(CCc2ccccc2)CC(=O)C(C)(C)C)cc1 (centres undefined) | 0.24 |
| CCOC(=O)CN1C2=NCCCN2c2ccccc21 | 15.4 |
| O=C(Cc1ccc(Cl)cc1)Nc1cccnc1 | 30.9 |
| O=C(O)c1ccccc1Nc1cc(Cl)c2nonc2c1[N+](=O)[O-] | 71.1 |
| O=C(O)c1ccc(Nc2cc(Cl)c3nonc3c2[N+](=O)[O-])cc1 | 76 |
| CC(NC(=O)c1cc(S(=O)(=O)N2CCOCC2)ccc1N1CCCC1)c1ccc(Cl)c(Cl)c1 (centres undefined) | 4.97 |
| Cc1cccc(Cn2c(N3CCN(C)CC3)nc3c2c(=O)n(C)c(=O)n3C)c1 | -18 |
| CCOC(=O)c1c(NC(=O)COC(=O)c2nccnc2N)sc2c1CCC2 | 26.4 |
| CCOC(=O)c1c(NC(=O)COC(=O)c2ccccn2)sc(C)c1C | 37 |
| Cc1ccc(CN2C(=O)CSC2c2ccccc2F)cc1 (centres undefined) | 10.3 |
| CCCCCCn1c(COc2ccccc2F)nnc1SCC(=O)c1c(N)n(C)c(=O)n(C)c1=O | -10.3 |
| CC1=CS(=O)(=O)CC1Sc1nc(C)n[nH]1 (centres undefined) | -1.03 |
| Cc1ccc(O)c(C(=O)c2cnc3c(c2)c(=O)n(C)c(=O)n3C)c1 | -3.64 |
